Marburg entry inh: blocks Marburg virus binding to or entry into cells | Potency, µM (doses to about 37.8 µM), for inactives: at the top dose activity change, negative = inhibition, hits mostly inhibitors | 300,000 tested, 1.8% active | Marburg virus pseudotyped entry inhibition, cell reporter | AID 540276; calls by dose curve; tested in HEK293 cells; also: potency is read from the fitted curve at half-maximal effect
Vaccinia Venus: inhibitors of vaccinia virus (Venus reporter); Vaccinia virus Venus reporter expression, fluorescence; Potency, µM (top dose mostly 36.5 µM), without a hit: top-dose activity change, negative = inhibition, most hits filed as inhibitors; 330,000 tested, 0.46% active; calls by dose curve; tested in A549 cells; also: potency is read from the fitted curve at half-maximal effect; nearly all actives have a fitted effect of over 30% in size
FMDV antiviral: blocks foot and mouth disease virus; FMDV antiviral cell-based qHTS; 410,000 tested, 1.2% active; AID 1159524; Potency, µM (doses to about 57.9 µM), inactives show top-dose activity change, negative = inhibition, hits mostly inhibitors; calls by dose curve; tested in HEK293T cells; also: read-out not given here; potency is read from the fitted curve at half-maximal effect; nearly all actives have a fitted effect of over 45% in size
HCMV antiviral: inhibitors of human cytomegalovirus; HFF cells, HCMV-luciferase reporter, 72 h; hits give low values; activity change, negative = inhibition, % at 57.5 µM; 410,000 tested, 4.5% active; AID 1259415; in the data active = activity change below about -60%; inconclusive = no clear call, values can overlap the other calls; inactive = above about -39%
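HFF cells seeded 16 h at 37C, treated with compounds, infected with luciferase-reporter HCMV at MOI 1 PFU/cell; luciferase read at 72 h post infection, normalized to buffer-only and Salinomycin controls.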
Lassa entry inh: blocks Lassa virus binding to or entry into cells | Lassa virus pseudotype entry inhibition, cell reporter | Potency, µM (highest dose often 37.9 µM), for inactives: at the highest dose activity change, negative = inhibition, usual class: inhibitors | 300,000 tested, 1.2% active; calls by dose curve; tested in HEK293 cells; also: potency is read from the fitted curve at half-maximal effect; nearly all actives have a fitted effect of over 50% in size
Vaccinia mCherry: inhibitors of vaccinia virus infection (mCherry reporter signal). Vaccinia virus mCherry reporter infection, fluorescence. 310,000 tested, 0.63% active. AID 720579. Potency, µM (highest dose often 36.5 µM), inactives show at the highest dose activity change, negative = inhibition, hits mostly inhibitors; calls by dose curve; tested in A549 cells; also: potency is read from the fitted curve at half-maximal effect; nearly all actives have a fitted effect of over 35% in size
Active calls of the source: *; i = inactive; u = inconclusive; x = not tested or not shown; [ ] = dose if it differs, or a comment. Compounds with a hit are over-represented: about 6.5% of the library has one in this group of screens. % is scaled to controls: 0 for no effect and ±100 for the full control effect.

SMILES	Marburg entry inh	Vaccinia Venus	FMDV antiviral	HCMV antiviral	Lassa entry inh	Vaccinia mCherry
CCN1CCCC1CNC(=O)c1cnn(-c2nccc(-c3ccccc3OC)n2)c1-c1ccco1 (configuration not stated)	x	0%	-6%	x	x	-14%
CC/C(CC(c1ccccc1)c1c(O)c2ccccc2oc1=O)=N\NC(N)=S (configuration not stated)	u	u	29%	-6	5%	14µM*
COc1ccc(OC)c(NC(=O)c2cc(-c3ccc(C)cc3O)n[nH]2)c1	5%	x	8%	5	-6%	x
CCCN(C(=O)c1cc2c(s1)-c1ccccc1SC2)c1ccccc1F	-5%[46.1 µM]	-12%	-19%	-68*	u	-11%
COc1ccc2c(c1)[C@H](C=Cc1ccccc1)[C@@H]([C@H](O)CO)O2	17%[14.2 µM]	x	x	x	x	x
CCSc1ncc(Cl)c(C(=O)Nc2ccc(S(=O)(=O)N(C)c3ccccc3)cc2)n1	-19%[46.1 µM]	-10%	-5%	-22	u	-18%
COc1ccc(C(=O)Nc2ccccc2Cc2ccccc2)c(OC)c1	5%	-30%	-4%	-71*	-20%	u
Cc1ccc(NC(=O)[C@@H](c2ccccc2)N2Cc3ccccc3C2=O)cc1F	u	-3%	7%	-13	-4%[46.1 µM]	-7%
Cc1nnc2c(SC(C)C)nc3ccccc3n12	x	x	-1%	-82*	x	x
COc1ccc(C(=O)/C=C/c2cn(CC(O)CN3CCN(C)CC3)c3ccccc23)cc1OC (configuration not stated)	u	u	-5%	-78*	-25%	u
CC1CC(C)(C)Nc2ccc(OC(=O)c3ccco3)cc21 (configuration not stated)	u	8%	u	-107*	u	x
CC(C)CCNC(=O)C(c1ccc(O)cc1)N(C(=O)C1COc2ccccc2O1)c1cccc(O)c1 (configuration not stated)	u	-14%	1%	-63*	u	i
Cc1cccc2c1NC1(CCCC1)CC2C (configuration not stated)	x	x	-24%	-63*	x	x
O=C1N/C(=N\c2ccccn2)SC1Cc1ccccc1Cl (configuration not stated)	x	x	13%	-12	x	x
CNC(=S)N(C)[C@H]1c2c(ccc3ccccc23)OC[C@H]1CO	5%[46.1 µM]	-18%	0%	-60*	21%[46.1 µM]	u
COc1ccc(Nc2nccc3[nH]c(-c4ccccc4OC)cc23)cc1	x	x	x	-4	x	x
CCCN1C2CCCC1CC(NC(=O)c1cc(OC)c(OC)c(OC)c1)C2 (configuration not stated)	u	0%	8%	-104*	-1%	-5%
Cc1nnc2ccc(N3CCC4(CC3)OCCO4)nn12	u	2%	4%	-62*	34%[14.3 µM]	-8%
Cc1cccc(COC[C@H](Cc2ccccc2)N2CCN(C(=O)c3ccc(Cl)c(Cl)c3)CCC2=O)c1	x	-11%	0%	-9	x	-16%
CC1=C(CC/C(C)=N/NC(N)=S)C(C)(C)CCC1	21µM*	x	-14%	-24	u	x
CCNC(=S)N/N=C/c1cccc(OCc2c(F)cccc2Cl)c1	u	-27%	u	u	9.2µM*	-7%
Cc1ccc(Cn2c(CCCNC(=O)c3ccco3)nc3ccccc32)cc1	u	11%	0%	-6	-2%[46.1 µM]	-1%
CCN1CCN(CCCNC(=O)c2cc3c(s2)-c2c(C)cccc2OC3)CC1	10µM*	u	0%	-2	x	u
Cc1ccc(C(=O)NCCC(C)C)cc1NC(=O)c1nsc2ccccc12	x	-12%	10%	-9	-14%[46.1 µM]	-6%
C=C(C)COc1ccc(-c2[nH]ncc2Oc2cccc(OC)c2)c(O)c1	-30%	u	23%	u	1.6µM*	u
SMILES	Marburg entry inh	Vaccinia Venus	FMDV antiviral	HCMV antiviral	Lassa entry inh	Vaccinia mCherry
CC(NCCC(Cc1ccccc1)c1ccco1)c1ccccc1 (configuration not stated)	x	-9%	7%	-36	x	-25%
C=CCc1ccc(OCC(O)CN2CCN(c3ccccc3)CC2)c(OC)c1 (configuration not stated)	x	x	1%	-62*	x	x
CCOC(=O)c1c(CC(C)C)csc1NC(=O)COC(=O)c1ccc(O)cc1	-2%	-2%	35µM*	-19	u	-8%
COc1cc2oc(-c3ccc(O)cc3)cc(=O)c2c(OC)c1O	x	u	19%	28	x	u
COC(=O)c1ccccc1NC(=O)CN1CCOCC1	5%	x	4%	-3	4%	x
Cc1cc(C)n(-c2ccc(C(=O)Nc3cccc([N+](=O)[O-])c3)cc2)n1	u	-6%	-29%	u	4%	-18%
Nc1ccc(C(=O)OCC2=NC3C=c4ccccc4=CC3=N2)cc1 (configuration not stated)	1.6µM*	x	x	x	x	x
Cc1ccc2occ(/C=N/NC(=O)c3ccncc3)c(=O)c2c1	x	x	1%	-31	x	x
CCN(CC)CC(O)CN(c1ccccc1)S(=O)(=O)c1ccc2ccccc2c1 (configuration not stated)	u	-28%	-3%	-67*	u	u
CC(C)(C)OC(=O)NCc1ccc(CNC(=O)c2[nH]cnc2C(=O)Nc2ccccc2F)cc1	x	u	20µM*	-32	x	u
COC(=O)c1ccc(Nc2nccc3[nH]c(-c4cccc(C(F)(F)F)c4)cc23)cc1	x	x	x	4	x	x
CC(=O)ON(C(C)=O)c1ccc(/C=C2\C=Cc3ccccc32)cc1	x	-6%	x	x	x	-13%
COCCSc1ccccc1C(=O)Nc1ccc(Cl)cn1	24%	-3%	-23%	-69*	9%	-13%
C[C@@H]1CC=C[C@H]2[C@H]1C(=O)N(Cc1ccccc1)[C@H]2c1ccc2ccccc2c1	x	-15%	u	-36	x	u
CCn1c(-c2cccc(OC)c2)nc2cc(NC(C)=O)cc(C(=O)N3CCC[C@H]3C(=O)OC)c21	x	0%	-6%	x	x	-8%
Cc1ccc(C(C)NC(=S)NCc2ccc(F)cc2)c(C)c1 (configuration not stated)	u	-20%	9%	-15	-21%	-1%
CN(C)S(=O)(=O)c1ccc(-c2csc(N/N=C/c3ccco3)n2)cc1	u	-18%	6.3µM*	0	8.9µM*	u

Screens: PubChem, National Center for Advancing Translational Sciences (NCATS)
